The text below walks through data of the supplement of paper PMC9794691.

Assay in all cases: area under confluence curve of osimertinib + compound combination regimen (DTP regrowth); compare to osimertinib-only DTP control AUC of the same experiment (AUC (confluence x time, arbitrary))
The subject of one experiment is PC9. An outline of the steps: (§1)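 Two schedules were compared in EGFR-mutant NSCLC lines. In one, the EGFR inhibitor and a fixed-dose test compound were given together up to the persister stage (10–21 days), followed by drug-free medium. In the other, the inhibitor alone came first and the test compound second. Prism calculated the area under the IncuCyte confluence–time curve, taking the median of triplicates where these were available.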

The next experiment has as its system H1975. The method, boiled down: as §1
In another experiment the test system is HCC2279. The method, boiled down:
as §1

In another experiment the test system is HCC2935. The method, boiled down:
as §1

In a further experiment the test system is HCC4006. The method, boiled down: as §1
The next experiment relates to HCC827. An outline of the steps:
as §1

The next experiment relates to II-18. The method, boiled down:
as §1

Setting [1] is: test compound dose 1000 nM, dosing schedule: sequential, osimertinib-only DTP control AUC in same experiment: 10725, DMSO control AUC in same experiment: 30578.
[2] abbreviates: test compound dose 1000 nM, dosing schedule: upfront, osimertinib-only DTP control AUC in same experiment: 10245, DMSO control AUC in same experiment: 30578.

In the case of `Cc1cc2ncnn2cc1Nc1ncc2c(n1)n(C1CCOCC1)c(=O)n2C` + C=CC(=O)Nc1cc(Nc2nccc(-c3cn(C)c4ccccc34)n2)c(OC)cc1N(C)CCN(C)C [osimertinib], the “area under confluence curve” value in the experiment with PC9 (test compound dose 1000 nM, dosing schedule: sequential, osimertinib-only DTP control AUC in same experiment: 15044, DMSO control AUC in same experiment: 30604) turned out to be 10500; with PC9 (test compound dose 1000 nM, dosing schedule: upfront, osimertinib-only DTP control AUC in same experiment: 20672, DMSO control AUC in same experiment: 30604), 12700.

Regarding `Cn1cnc2c(F)c(Nc3ccc(Br)cc3Cl)c(C(=O)NOCCO)cc21` [Selumetinib] + C=CC(=O)Nc1cc(Nc2nccc(-c3cn(C)c4ccccc34)n2)c(OC)cc1N(C)CCN(C)C [osimertinib], the “area under confluence curve” value in the experiment with H1975 (test compound dose 300 nM, dosing schedule: sequential, osimertinib-only DTP control AUC in same experiment: 12533, DMSO control AUC in same experiment: 14522) worked out at 2580; in the experiment with H1975 (test compound dose 300 nM, dosing schedule: upfront, osimertinib-only DTP control AUC in same experiment: 18969, DMSO control AUC in same experiment: 14522) it was 10100; in the experiment with HCC2279 (test compound dose 300 nM, dosing schedule: sequential, osimertinib-only DTP control AUC in same experiment: 15997, DMSO control AUC in same experiment: 40085) it was 8900; in the experiment on HCC2279 (test compound dose 300 nM, dosing schedule: upfront, osimertinib-only DTP control AUC in same experiment: 28057, DMSO control AUC in same experiment: 40085) it was 9080; in the experiment with HCC2935 (test compound dose 300 nM, dosing schedule: sequential, osimertinib-only DTP control AUC in same experiment: 7139, DMSO control AUC in same experiment: 15413) it was 12800; with HCC2935 (test compound dose 300 nM, dosing schedule: upfront, osimertinib-only DTP control AUC in same experiment: 19044, DMSO control AUC in same experiment: 15413), 9550. In addition, the “area under confluence curve” value in the experiment with HCC4006 (test compound dose 300 nM, dosing schedule: sequential, osimertinib-only DTP control AUC in same experiment: 14882, DMSO control AUC in same experiment: 10921) came out at 9590; in the experiment with HCC4006 (test compound dose 300 nM, dosing schedule: upfront, osimertinib-only DTP control AUC in same experiment: 18913, DMSO control AUC in same experiment: 10921), 11700; in the experiment on HCC827 (test compound dose 300 nM, dosing schedule: sequential, osimertinib-only DTP control AUC in same experiment: 18675, DMSO control AUC in same experiment: 48895) it was 11400; in the experiment with HCC827 (test compound dose 300 nM, dosing schedule: upfront, osimertinib-only DTP control AUC in same experiment: 25542, DMSO control AUC in same experiment: 48895), 11100; in the experiment on II-18 (test compound dose 300 nM, dosing schedule: sequential, osimertinib-only DTP control AUC in same experiment: 21014, DMSO control AUC in same experiment: 18482), 16200; in the experiment with II-18 (test compound dose 300 nM, dosing schedule: upfront, osimertinib-only DTP control AUC in same experiment: 27084, DMSO control AUC in same experiment: 18482), 14400. Further, the “area under confluence curve” value in the experiment with PC9 (test compound dose 300 nM, dosing schedule: sequential, osimertinib-only DTP control AUC in same experiment: 14554, DMSO control AUC in same experiment: 49189) was found to be 10400; in the experiment on PC9 (test compound dose 300 nM, dosing schedule: upfront, osimertinib-only DTP control AUC in same experiment: 24473, DMSO control AUC in same experiment: 49189) it was 11200.

For the compound `Cc1nc2nc(C)c(O[C@@H]3CCN(c4ccc(-c5ccc(CN6CCOCC6)nn5)cc4)C3)c(C)n2n1` + C=CC(=O)Nc1cc(Nc2nccc(-c3cn(C)c4ccccc34)n2)c(OC)cc1N(C)CCN(C)C [osimertinib], the “area under confluence curve” value in the experiment with PC9 (setting [1]) amounted to 14600; in the experiment on PC9 (setting [2]), 12400.

Regarding `Cc1cc2cc(C(=O)c3cnn(-c4cnc(Oc5c(F)cccc5F)cc4C)c3N)[nH]c2cc1NS(C)(=O)=O` + C=CC(=O)Nc1cc(Nc2nccc(-c3cn(C)c4ccccc34)n2)c(OC)cc1N(C)CCN(C)C [osimertinib], the “area under confluence curve” value in the experiment on PC9 (test compound dose 1000 nM, dosing schedule: sequential, osimertinib-only DTP control AUC in same experiment: 10968, DMSO control AUC in same experiment: 21594) was determined as 7640; in the experiment on PC9 (test compound dose 1000 nM, dosing schedule: upfront, osimertinib-only DTP control AUC in same experiment: 17834, DMSO control AUC in same experiment: 21594), 9050.

In the case of `C[C@@]1(C(=O)Nc2ccc(F)nc2)CCCN1c1nc(Nc2cc(C3CC3)n[nH]2)c2cccn2n1` + C=CC(=O)Nc1cc(Nc2nccc(-c3cn(C)c4ccccc34)n2)c(OC)cc1N(C)CCN(C)C [osimertinib], the “area under confluence curve” value in the experiment on H1975 (test compound dose 100 nM, dosing schedule: sequential, osimertinib-only DTP control AUC in same experiment: 22617, DMSO control AUC in same experiment: 16540) came out at 13500; with H1975 (test compound dose 100 nM, dosing schedule: upfront, osimertinib-only DTP control AUC in same experiment: 28291, DMSO control AUC in same experiment: 16540), 12500; with HCC2279 (test compound dose 100 nM, dosing schedule: sequential, osimertinib-only DTP control AUC in same experiment: 26096, DMSO control AUC in same experiment: 14404), 24200; with HCC2279 (test compound dose 100 nM, dosing schedule: upfront, osimertinib-only DTP control AUC in same experiment: 33120, DMSO control AUC in same experiment: 14404), 34700; in the experiment on HCC2935 (test compound dose 100 nM, dosing schedule: sequential, osimertinib-only DTP control AUC in same experiment: 22314, DMSO control AUC in same experiment: 19215), 22300; with HCC2935 (test compound dose 100 nM, dosing schedule: upfront, osimertinib-only DTP control AUC in same experiment: 29846, DMSO control AUC in same experiment: 19215), 22200. In addition, the “area under confluence curve” value was determined as 11000 in the experiment with HCC4006 (test compound dose 100 nM, dosing schedule: sequential, osimertinib-only DTP control AUC in same experiment: 12791, DMSO control AUC in same experiment: 18415); 9040 with HCC4006 (test compound dose 100 nM, dosing schedule: upfront, osimertinib-only DTP control AUC in same experiment: 17269, DMSO control AUC in same experiment: 18415); 12600 in the experiment on HCC827 (test compound dose 100 nM, dosing schedule: sequential, osimertinib-only DTP control AUC in same experiment: 15330, DMSO control AUC in same experiment: 21320); 23300 in the experiment with HCC827 (test compound dose 100 nM, dosing schedule: upfront, osimertinib-only DTP control AUC in same experiment: 20798, DMSO control AUC in same experiment: 21320); 533 in the experiment with II-18 (test compound dose 100 nM, dosing schedule: sequential, osimertinib-only DTP control AUC in same experiment: 8624, DMSO control AUC in same experiment: 11834); 1400 in the experiment with II-18 (test compound dose 100 nM, dosing schedule: upfront, osimertinib-only DTP control AUC in same experiment: 10856, DMSO control AUC in same experiment: 11834).

As to `CCOC(=O)c1ccnc(CNCC(=O)N(CC)CCN(C)C)c1` + C=CC(=O)Nc1cc(Nc2nccc(-c3cn(C)c4ccccc34)n2)c(OC)cc1N(C)CCN(C)C [osimertinib], the “area under confluence curve” value in the experiment on PC9 (test compound dose 1000 nM, dosing schedule: sequential, osimertinib-only DTP control AUC in same experiment: 3562, DMSO control AUC in same experiment: 31840) was found to be 3420; in the experiment on PC9 (test compound dose 1000 nM, dosing schedule: upfront, osimertinib-only DTP control AUC in same experiment: 19015, DMSO control AUC in same experiment: 31840), 16700.

On to `O=C(N[C@@H](C1CC1)C(F)(F)F)c1cc(-c2cnn3cc(-c4ccc(F)cc4)cnc23)cs1` + C=CC(=O)Nc1cc(Nc2nccc(-c3cn(C)c4ccccc34)n2)c(OC)cc1N(C)CCN(C)C [osimertinib], for which the “area under confluence curve” value came out at 9160 in the experiment with PC9 (test compound dose 1000 nM, dosing schedule: sequential, osimertinib-only DTP control AUC in same experiment: 10206, DMSO control AUC in same experiment: 18733) and 16800 in the experiment on PC9 (test compound dose 1000 nM, dosing schedule: upfront, osimertinib-only DTP control AUC in same experiment: 17072, DMSO control AUC in same experiment: 18733).

In the case of `Cc1[nH]nc(C(F)(F)F)c1Cc1sc2c(c1C(=O)N1C[C@](C)(O)CO1)c(=O)n(C)c(=O)n2C(C)C` + C=CC(=O)Nc1cc(Nc2nccc(-c3cn(C)c4ccccc34)n2)c(OC)cc1N(C)CCN(C)C [osimertinib], the “area under confluence curve” value with PC9 (setting [1]) came out at 18600; in the experiment on PC9 (setting [2]), 11200.

As to `Cc1nc(Nc2ncc(C(=O)Nc3c(C)cccc3Cl)s2)cc(N2CCN(CCO)CC2)n1` [Dasatinib] + C=CC(=O)Nc1cc(Nc2nccc(-c3cn(C)c4ccccc34)n2)c(OC)cc1N(C)CCN(C)C [osimertinib], the “area under confluence curve” value with H1975 (test compound dose 100 nM, dosing schedule: upfront, osimertinib-only DTP control AUC in same experiment: 18969, DMSO control AUC in same experiment: 14522) was found to be 1440; in the experiment on HCC2279 (test compound dose 100 nM, dosing schedule: upfront, osimertinib-only DTP control AUC in same experiment: 43517, DMSO control AUC in same experiment: 29252), 15300; in the experiment with HCC2935 (test compound dose 100 nM, dosing schedule: upfront, osimertinib-only DTP control AUC in same experiment: 10360, DMSO control AUC in same experiment: 13875) it was 3810; with HCC4006 (test compound dose 100 nM, dosing schedule: upfront, osimertinib-only DTP control AUC in same experiment: 21234, DMSO control AUC in same experiment: 16638) it was 4610; with HCC827 (test compound dose 100 nM, dosing schedule: upfront, osimertinib-only DTP control AUC in same experiment: 39553, DMSO control AUC in same experiment: 30859), 3890; in the experiment on II-18 (test compound dose 30 nM, dosing schedule: upfront, osimertinib-only DTP control AUC in same experiment: 13359, DMSO control AUC in same experiment: 11408) it was 2420. Besides, the “area under confluence curve” value in the experiment on PC9 (test compound dose 30 nM, dosing schedule: sequential, osimertinib-only DTP control AUC in same experiment: 10175, DMSO control AUC in same experiment: 27958) was 2120; with PC9 (test compound dose 30 nM, dosing schedule: sequential, osimertinib-only DTP control AUC in same experiment: 12589, DMSO control AUC in same experiment: 28243), 1440; with PC9 (test compound dose 30 nM, dosing schedule: upfront, osimertinib-only DTP control AUC in same experiment: 16088, DMSO control AUC in same experiment: 28243) it was 1770; in the experiment on PC9 (test compound dose 30 nM, dosing schedule: upfront, osimertinib-only DTP control AUC in same experiment: 16134, DMSO control AUC in same experiment: 27958) it was 2420.
